In PubChem BioAssay:
Activity calls are given as the source filed them.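 Rule for the calls, unless noted: active = inhibition of the reporter signal at or above 50%; inactive = inhibition below 50%.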

Columns and labels:
[1] = inhibitors of TNFa-induced NFkB p65 translocation, primary screen, imaging, HUVEC, MLSMR starter and 10KST1 sets (AID 438;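 active = inhibition above 20% together with a positive visual image hit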;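 note: compound added about 3h40 before a 20 min TNFalpha stimulation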;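 for inhibition: signal is the nuclear over cytoplasmic p65 intensity ratio per well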); settings: HUVEC TNFa-induced p65 nuclear translocation; cell count: measured here: nuclei count (cytotoxicity indicator), at 2.08 µM; inhibition: at 2 µM, stronger effect = higher value, 0% TNFa-plus-vehicle, 100% no-TNFa wells
[2] = reduction of polyQ htt aggregates in cells – imaging, exon1htt(103Q)mCFP cells, high-content imaging, primary screen (AID 483;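 active = visual image review flags a hit and inhibition of aggregation exceeds 20%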;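 note: compound exposure lasted 3 days before fixation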;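 for nuclei count: percent of the per-plate median nuclei count of sample wells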); settings: exon1htt(103Q)mCFP cell line, aggregate imaging, at 2 µM; inhibition of aggregation: stronger effect = higher value; nuclei count: measured here: cell count, toxicity
[3] = endothelial E-selectin expression blockers – imaging, HUVEC, immunofluorescence, MLSMR starter and 10KST1 sets, primary screen (AID 487;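 active = visually confirmed hit in the image check and inhibition above 20%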;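 for inhibition: signal is fraction of cell area covered by stained E-selectin grains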;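 for nuclei count: 100% = median nuclei count of all wells on the same plate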); settings: HUVEC TNFalpha-induced E-selectin immunofluorescence imaging, at 2 µM; inhibition: stronger effect = higher value; nuclei count: measured here: cell number, toxicity
[4] = target: Voltage-gated potassium channel subunit beta-2 (Rattus norvegicus) (UniProt P62483); assay: inhibitors of rat Kvbeta2 reductase activity – biochemical, NADPH fluorescence, primary screen (AID 622;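 active = fluorescence slope higher than the sample average by over 3 SD, cut at about -0.22 in these data, passing the limit was not always enough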;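 note: slope of raw intensity against log time taken from 70 to 1610 s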); settings: recombinant KvBeta, 4-cyanobenzaldehyde reduction, at 10 µM, stronger effect = higher value
Chain of Voltage-gated potassium channel subunit beta-2 (Rattus norvegicus) (P62483 whole entry, looked up): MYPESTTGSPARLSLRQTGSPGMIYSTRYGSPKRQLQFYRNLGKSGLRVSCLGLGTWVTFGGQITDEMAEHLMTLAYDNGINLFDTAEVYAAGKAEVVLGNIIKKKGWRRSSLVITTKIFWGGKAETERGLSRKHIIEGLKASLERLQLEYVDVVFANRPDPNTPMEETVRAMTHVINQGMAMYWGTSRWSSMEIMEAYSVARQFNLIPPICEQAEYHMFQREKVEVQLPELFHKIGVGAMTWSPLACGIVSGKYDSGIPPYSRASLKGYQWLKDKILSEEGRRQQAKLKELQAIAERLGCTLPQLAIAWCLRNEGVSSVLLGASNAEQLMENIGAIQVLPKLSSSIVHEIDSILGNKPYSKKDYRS

[5] = target: Voltage-gated potassium channel subunit beta-2 (Rattus norvegicus) (UniProt P62483); assay: enhancers of rat Kvbeta2 NADPH turnover – biochemical, NADPH fluorescence, primary screen (AID 623;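 active = NADPH fluorescence slope more negative than the mean of all samples by about 3 SD, 99.7% confidence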;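 note: fluorescence intensity change per second fitted from 20 to 320 s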); settings: Recombinant KvBeta, NADPH fluorescence decrease slope, 10 min; at 10 µM; stronger effect = lower value
[6] = target: Alpha-2C adrenergic receptor (Homo sapiens) (UniProt P18825); assay: compounds altering alpha2C-coupled GIRK flux – cell-based, HEK293 alpha2C/GIRK1/2, thallium flux, primary screen (AID 624;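 active = fluorescence slope after compound addition differing from the mean of all screened samples at 99.7% confidence, in either direction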;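 note: slope of fluorescence ratio to pre-addition baseline per second over 15 to 24 s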); settings: thallium flux BTC fluorescence, at 10 µM, actives lie on both sides
Chain of Alpha-2C adrenergic receptor (Homo sapiens) (P18825 whole entry, looked up): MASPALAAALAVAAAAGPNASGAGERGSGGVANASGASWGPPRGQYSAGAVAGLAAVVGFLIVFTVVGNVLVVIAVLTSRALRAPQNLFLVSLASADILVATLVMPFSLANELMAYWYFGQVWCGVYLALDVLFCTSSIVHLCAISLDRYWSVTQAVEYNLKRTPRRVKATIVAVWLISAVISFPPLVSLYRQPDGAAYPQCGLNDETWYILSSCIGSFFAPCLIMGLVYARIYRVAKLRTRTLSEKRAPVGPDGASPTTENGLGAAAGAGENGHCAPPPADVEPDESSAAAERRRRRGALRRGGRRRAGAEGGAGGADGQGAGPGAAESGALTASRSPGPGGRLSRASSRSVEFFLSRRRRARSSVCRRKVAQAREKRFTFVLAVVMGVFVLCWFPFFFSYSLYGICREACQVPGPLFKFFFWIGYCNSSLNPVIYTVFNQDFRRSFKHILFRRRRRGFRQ

[7] = blockers of RIG-like receptor reporter activation – cell-based, Sendai virus stimulus, luciferase, 10K MLSCN set, TLR/RLR signaling modifier project, primary screen (AID 602276;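 active = inhibition at or above 50% at 10 µM; inactive = inhibition below 50%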;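 note: firefly luciferase from ISG56 promoter only with Renilla not read in this screen; 0% = Sendai virus plus DMSO and 100% = medium plus DMSO without virus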); settings: HEK293 RL24 IRF3 luciferase reporter, at 10 µM, stronger effect = higher value
[8] = TLR3 IRF3 reporter activation blockers – cell-based, poly I:C stimulus, luciferase, 10K MLSCN set, primary screen (AID 602277); settings: HEK293-TLR3 RL24 IRF3 luciferase reporter, at 10 µM, stronger effect = higher value

SMILES | cell count [1] | inhibition [1] | inhibition of aggregation [2] | nuclei count [2] | inhibition [3] | nuclei count [3] | fluorescence slope [4] | NADPH fluorescence slope [5] | slope [6] | inhibition [7] | inhibition [8]
CCOC(=O)CN1CC23C=CC(O2)C(C(=O)NCc2ccc(F)cc2)C3C1=O (centres undefined) | 572 | -2% (inactive) | 15.7% (inactive) | 106% | -142% (inactive) | 131% | -0.589 (inactive) | -1.1e-05 (inactive) | 0.00638 (inactive) | 14% (inactive) | 27.7% (inactive)
Cc1cccc(-n2nnnc2SCc2csc(-c3ccccc3)n2)c1 | 413 | 2.9% (inactive) | -8.3% (inactive) | 125% | -106% (inactive) | 127% | -0.502 (inactive) | -3.3e-05 (inactive) | 0.00568 (inactive) | 9.28% (inactive) | 6.25% (inactive)
C=Cn1c(N2CCOCC2)nc2c1c(=O)[nH]c(=O)n2C | 719 | 0.9% (inactive) | -2.7% (inactive) | 62.9% | 21.8% (inactive) | 115% | -0.412 (inactive) | -2.2e-05 (inactive) | 0.00579 (inactive) | 20% (inactive) | 20.4% (inactive)
O=C(CSc1ncn[nH]1)c1ccco1 | 746 | -13.5% (inactive) | -3.4% (inactive) | 112% | 13.2% (inactive) | 119% | -0.453 (inactive) | -9.5e-06 (inactive) | 0.00556 (inactive) | 18.7% (inactive) | 26.5% (inactive)
COc1cccc(CN=CC2=C(O)CC(C)(C)CC2=O)c1OC | 326 | -18.3% (inactive) | -1.8% (inactive) | 99.6% | -1.5% (inactive) | 111% | -0.468 (inactive) | 9.7e-05 (inactive) | 0.00629 (inactive) | 1.64% (inactive) | 3.58% (inactive)
N#CC1=C(N)OC2=C(CCC/C2=C/c2ccoc2)C1c1ccoc1 (centres undefined) | 413 | -5.2% (inactive) | -17.9% (inactive) | 113% | -137% (inactive) | 115% | -0.313 (inactive) | -5.7e-05 (inactive) | 0.00619 (inactive) | -7.37% (inactive) | -9.08% (inactive)
CC(C)C(c1nnnn1C1CCCC1)N1CCN(C(=O)c2ccco2)CC1 (centres undefined) | 426 | 9.7% (inactive) | -33.8% (inactive) | 67.7% | -101% (inactive) | 115% | -0.566 (inactive) | -1.1e-05 (inactive) | 0.00617 (inactive) | -4.43% (inactive) | 4.27% (inactive)
CC(=O)Nc1ccc(-c2nn[nH]n2)cc1Cl | 630 | -10.7% (inactive) | -3% (inactive) | 69.9% | 0.8% (inactive) | 97.8% | -0.546 (inactive) | -2.3e-05 (inactive) | 0.00431 (inactive) | 13.2% (inactive) | 12.5% (inactive)
c1ccc2c(c1)nc(-c1ccncc1)n1nnnc21 | 517 | -8.5% (inactive) | 8.6% (inactive) | 104% | -111% (inactive) | 179% | -0.359 (inactive) | -1.7e-05 (inactive) | 0.00824 (inactive) | 7.9% (inactive) | 0.706% (inactive)
CCOC(=O)C1C(=O)N(C(=O)c2ccc(OC)cc2)CC1c1ccccc1 (centres undefined) | 423 | -7.6% (inactive) | -7.4% (inactive) | 99% | -39.2% (inactive) | 128% | -0.384 (inactive) | -0.000151 (inactive) | 0.00629 (inactive) | 12.3% (inactive) | 22.3% (inactive)
CC(C)(C)n1nnnc1CN(Cc1ccco1)Cc1cc2cc3c(cc2[nH]c1=O)OCO3 | 667 | 13.3% (inactive) | -11.2% (inactive) | 108% | -53.9% (inactive) | 130% | -0.401 (inactive) | -5.7e-05 (inactive) | 0.00513 (inactive) | 15.5% (inactive) | 16% (inactive)
COC(=O)CCCCC(=O)C1C(=O)CC(C)(C)C(C(=O)OC)C1=O (centres undefined) | 431 | -0.3% (inactive) | -13.3% (inactive) | 96.5% | -1.3% (inactive) | 121% | -0.49 (inactive) | 4.5e-05 (inactive) | 0.00358 (inactive) | -9.68% (inactive) | 3.35% (inactive)
CCn1cc(C(=O)NCCC2=CCCCC2)c(=O)c2cc(S(=O)(=O)N(C)C)ccc21 | 458 | -6.1% (inactive) | 38.5% (active) | 79% | -45.7% (inactive) | 93.2% | -0.563 (inactive) | -4.1e-05 (inactive) | 0.00705 (inactive) | 3.13% (inactive) | 17.6% (inactive)
Cc1nnc(SCCn2c(N3CCC(Cc4ccccc4)CC3)nc3c2c(=O)[nH]c(=O)n3C)s1 | 432 | -1.1% (inactive) | -91.9% (inactive) | 79.6% | -2.5% (inactive) | 104% | -0.54 (inactive) | 3.5e-06 (inactive) | 0.00468 (inactive) | 1.88% (inactive) | 20.9% (inactive)
